# Source: PubChem BioAssay (Tox21)
# Inconclusive results are not listed. Where a call stands in place of a potency, no number is given. Active and inactive are the calls of the source. Calls come from the whole dose curve.
# Test: qHTS assay to identify small molecule agonists of the AP-1 signaling pathway - cell viability counter screen (AID 1159525); note: nearly all actives have a fitted effect of over 55% in size
# Details: ME-180 (cervical carcinoma) AP-1-bla cells viability, ATP luminescence, 5 h; series mostly up to 76.8 µM
# Method in brief: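 AP-1-bla ME-180 cells in Opti-MEM with 0.5% dialyzed FBS, compound exposure 5 h at 37 C in 15-point titration. Viability read in the same wells as ATP content by CellTiter-Glo luminescence, normalised to tetra-n-octylammonium bromide and DMSO controls.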
# Potency is the fitted concentration of half-maximal effect.
row,SMILES,Potency
1,c1ccc2c(c1)[nH]c1cnccc12,inactive
2,Clc1ccc(C(c2ccccc2Cl)C(Cl)(Cl)Cl)cc1 (stereo unspecified),36.1 µM (active)
3,CC(=O)C(Cl)(Cl)Cl,inactive
4,[Cd+2].[Cl-].[Cl-],inactive
5,COC(=O)N(C(=O)N1CO[C@@]2(C(=O)OC)Cc3cc(Cl)ccc3C2=N1)c1ccc(OC(F)(F)F)cc1,inactive
6,CCOC(=O)C1(c2ccccc2)CCN(CCC(C#N)(c2ccccc2)c2ccccc2)CC1,inactive
7,Nc1ccc(Sc2ccc(N)cc2)cc1,inactive
8,CCC[CH2][Sn]([CH2]CCC)([CH2]CCC)[O]C(=O)c1ccccc1,1.23 µM (active)
9,N#C/C=C/C#N,inactive
10,O=c1oc2ccccc2c(O)c1Cc1c(O)c2ccccc2oc1=O,inactive
11,C[C@]12CC[C@@H]3c4ccc(OC(=O)N(CCCl)CCCl)cc4CC[C@H]3[C@@H]1CC[C@@H]2O,inactive
12,CCCN(CCC)c1c([N+](=O)[O-])cc(S(N)(=O)=O)cc1[N+](=O)[O-],43.6 µM (active)
13,CSCCCN=C=S,inactive
14,S=C=Nc1cccc2ccccc12,24.3 µM (active)
15,CCCCCCCCc1ccc(O)cc1,22 µM (active)
16,CN(C)C1CSSSC1,inactive
17,O=[N+]([O-])c1c2ccccc2cc2ccccc12,inactive
18,CC(Cc1ccc(C(C)(C)C)cc1)CN1C[C@@H](C)O[C@@H](C)C1 (stereo partly specified),inactive
19,CCC(C)c1cc([N+](=O)[O-])cc([N+](=O)[O-])c1OC(=O)C=C(C)C (stereo unspecified),inactive
20,CC(C)Oc1cccc(NC(=O)c2ccccc2C(F)(F)F)c1,inactive
21,c1ccc(Nc2ccc3ccccc3c2)cc1,48.7 µM (active)
